Results: PubChem BioAssay AID1159580 (chemical genetic matrix, 2015)
The whole screen tested about 5,500 compounds, of which about 2,000 (36%) were called active. Roughly 18% stayed inconclusive and do not appear here. No stated cut-off is given here; in the data, active means normalized growth mostly below about 0.91 (no sharp cut-off); inconclusive means no clear call, values can overlap the other calls; inactive means mostly above about 0.92. The list shows a part of the results.

Assay: chemical genetic growth profiling, strain panel (AID 1159580);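 further: tested at 20 µM; growth read once vehicle control cultures reached saturation at 30 °C; 1 = growth at the plate median or of vehicle wells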
Details: S. cerevisiae deletion strains, growth OD

Measured: normalized growth

COc1ccc2c(c1)CCC1C2CCC2(C)C1C[C@@H](O)C2O (stereo not given in full)
active: locus YAL026C, strain drs2, stronger effect = lower value 0.83 | locus YDR392W, strain spt3, stronger effect = lower value 0.685 | locus YER155C, strain BEM2 (second series), stronger effect = lower value 0.715 | locus YGL253W, strain hxk2, stronger effect = lower value 0.903 | locus YJL164C, strain tpk1, stronger effect = lower value 0.907
inactive: locus YAL013W, strain DEP1, stronger effect = lower value 1 | locus YAL021C, strain ccr4, stronger effect = lower value 0.947 | locus YAL030W, strain snc1, stronger effect = lower value 1 | locus YBL061C, strain skt5, stronger effect = lower value 1 | locus YBR009C, strain hhf1, stronger effect = lower value 0.917 | locus YBR021W, strain FUR4, stronger effect = lower value 1.08 | locus YBR023C, strain chs3, stronger effect = lower value 0.988 | locus YBR171W, strain sec66, stronger effect = lower value 0.983 | locus YBR229C, strain ROT2, stronger effect = lower value 1.02 | locus YBR231C, strain swc5, stronger effect = lower value 1.01 | locus YBR279W, strain paf1, stronger effect = lower value 0.992 | locus YCL011C, strain gbp2, stronger effect = lower value 0.977 | locus YCL016C, strain dcc1, stronger effect = lower value 0.949 | locus YCL029C, strain bik1, stronger effect = lower value 0.993 | locus YCL061C, strain MRC1, stronger effect = lower value 0.985 | locus YCL069W, strain vba3, stronger effect = lower value 1 | locus YCR088W, strain abp1, stronger effect = lower value 0.998 | locus YDL005C, strain med2, stronger effect = lower value 1.01 | locus YDL035C, strain GPR1, stronger effect = lower value 0.962 | locus YDL040C, strain nat1, stronger effect = lower value 0.993 | locus YDL074C, strain BRE1, stronger effect = lower value 0.95 | locus YDL101C, strain DUN1, stronger effect = lower value 1.02 | locus YDL134C, strain PPH21, stronger effect = lower value 0.952 | locus YDL185W, strain tfp1, stronger effect = lower value 0.992 | locus YDL192W, strain arf1, stronger effect = lower value 0.997 | locus YDR001C, strain nth1, stronger effect = lower value 1.01 | locus YDR069C, strain doa4, stronger effect = lower value 0.992 | locus YDR101C, strain arx1, stronger effect = lower value 0.987 | locus YDR137W, strain rgp1, stronger effect = lower value 0.854 | locus YDR150W, strain NUM1, stronger effect = lower value 1.01 | locus YDR159W, strain sac3, stronger effect = lower value 0.966 | locus YDR162C, strain NBP2, stronger effect = lower value 0.978 | locus YDR195W, strain ref2 1.1 | locus YDR297W, strain sur2, stronger effect = lower value 1 | locus YDR318W, strain mcm21, stronger effect = lower value 0.991 | locus YDR334W, strain swr1, stronger effect = lower value 1 | locus YDR335W, strain msn5, stronger effect = lower value 0.997 | locus YDR388W, stronger effect = lower value 0.99 | locus YDR502C, strain sam2, stronger effect = lower value 0.997 | locus YEL003W, strain gim4, stronger effect = lower value 0.992 | locus YEL037C, strain rad23, stronger effect = lower value 1 | locus YEL061C, strain CIN8 (second series), stronger effect = lower value 1.01 | locus YEL061C, strain CIN8, stronger effect = lower value 1.01 | locus YER015W, strain faa2, stronger effect = lower value 0.996 | locus YER016W, strain bim1, stronger effect = lower value 0.979 | locus YER110C, stronger effect = lower value 0.983 | locus YER111C, strain swi4, stronger effect = lower value 0.984 | locus YER155C, strain BEM2, stronger effect = lower value 1.02 | locus YER167W, strain BCK2, stronger effect = lower value 0.999 | locus YFR010W, strain ubp6, stronger effect = lower value 1 | locus YGL078C, strain dbp3, stronger effect = lower value 0.997 | locus YGL086W, strain mad1, stronger effect = lower value 0.991 | locus YGL167C, strain pmr1, stronger effect = lower value 1 | locus YGL173C, strain kem1, stronger effect = lower value 0.949 | locus YGL227W, strain vid30, stronger effect = lower value 1 | locus YGL240W, strain doc1, stronger effect = lower value 0.944 | locus YGL248W, strain PDE1, stronger effect = lower value 1 | locus YGR135W, strain pre9, stronger effect = lower value 0.961 | locus YGR252W, strain gcn5, stronger effect = lower value 0.774 | locus YHR013C, strain ard1, stronger effect = lower value 0.906 | locus YHR027C, strain rpn1, stronger effect = lower value 1.01 | locus YHR030C, strain SLT2, stronger effect = lower value 1.01 | locus YHR079C, strain IRE1 (second series), stronger effect = lower value 0.992 | locus YHR094C, strain hxt1, stronger effect = lower value 0.992 | locus YHR129C, strain ARP1, stronger effect = lower value 1.01 | locus YHR142W, strain chs7, stronger effect = lower value 0.925 | locus YHR200W, strain rpn10, stronger effect = lower value 0.993 | locus YIL066C, strain RNR3, stronger effect = lower value 0.98 | locus YIL073C, strain SPO22, stronger effect = lower value 0.91 | locus YIL125W, strain kgd1, stronger effect = lower value 1 | locus YIR030C, strain dcg1, stronger effect = lower value 0.991 | locus YJL092W, strain hpr5, stronger effect = lower value 0.998 | locus YJL095W, strain BCK1 (second series), stronger effect = lower value 0.981 | locus YJL095W, strain BCK1, stronger effect = lower value 0.944 | locus YJL115W, strain asf1, stronger effect = lower value 0.995 | locus YJL129C, strain trk1, stronger effect = lower value 0.915 | locus YJL134W, strain LCB3, stronger effect = lower value 1.02 | locus YJL154C, strain vps35, stronger effect = lower value 1.02 | locus YJL168C, strain set2, stronger effect = lower value 0.994 | locus YJL187C, strain SWE1 (second series), stronger effect = lower value 1
